Bioassay records (PubChem BioAssay)
An excerpt weighted towards active compounds, which were near 9.3% of everything screened.
M1 antagonist: antagonists of rat M1 muscarinic receptor. CHO-M1 cells, Fluo-4 calcium, ACh EC80 antagonist mode; stronger effect = lower value. B-score at 10 µM. 64,000 tested, 3.4% active. AID 628;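 active = calcium fluorescence response, raw or row-and-column corrected B-score, differing from the plate sample mean either way at a set confidence level, mostly lower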
Target sequence (P08482 whole entry, looked up): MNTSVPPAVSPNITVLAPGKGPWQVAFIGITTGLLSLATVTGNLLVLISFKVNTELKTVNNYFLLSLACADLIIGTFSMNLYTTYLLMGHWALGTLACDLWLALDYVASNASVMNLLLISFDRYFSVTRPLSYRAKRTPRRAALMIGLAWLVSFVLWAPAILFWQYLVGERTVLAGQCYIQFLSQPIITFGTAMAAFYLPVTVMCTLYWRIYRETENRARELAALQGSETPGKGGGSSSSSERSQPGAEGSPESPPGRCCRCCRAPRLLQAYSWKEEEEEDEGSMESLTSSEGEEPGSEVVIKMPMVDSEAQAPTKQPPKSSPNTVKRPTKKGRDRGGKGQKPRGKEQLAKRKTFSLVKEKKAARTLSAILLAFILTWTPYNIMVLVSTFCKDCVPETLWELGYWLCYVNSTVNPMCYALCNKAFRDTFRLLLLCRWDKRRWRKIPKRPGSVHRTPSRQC
Htt clearance: mutant huntingtin protein clearance; HeLa Exon1htt(103Q)mCFP, aggregate imaging; zero = plate's median compound well; inhibition, % at 1.5 µM; 47,000 tested, 0.42% active;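 active = inhibition of aggregate fluorescence above about 70%, also judged a hit by eye on the cell image, limit read from the data, passing the limit was not always enough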;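 note: cells exposed to compound for three days before fixation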
Fluor 339 460: intrinsic fluorescence of library compounds, ex339/em460 – biochemical, MLSMR library, data from DPM-DC assay, artefact control, profiling panel | compound autofluorescence, ex339/em460 nm, NADH buffer; stronger effect = higher value; 1 = no-compound wells, NADH background | fluorescence fold increase at 10 µM | 65,000 tested, 5.5% active | AID 709;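 active = at 10 µM, mean starting fluorescence two-fold or more over control wells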;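 note: signal is the first read of a kinetic run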
M1 ag: activates the M1 muscarinic receptor | CHO-M1 cells, Fluo-4 calcium fluorescence, agonist mode; stronger effect = higher value | B-score at 10 µM | 64,000 tested, 3% active | AID 626;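 active = fluorescence rise, raw or as B-score row- and column-corrected plate score, outside the 99.7% band of its plate's samples, either direction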
NADH enzymes: inhibition of NAD/NADH coupling enzymes, library profiling; coupled PK/LDH NADH assays, four targets; IC50, µM (titrated, usually from 10 µM), without a hit: at the highest dose inhibition; 65,000 tested, 0.02% active; AID 774;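 active = single-dose screening hits from any of four coupled enzyme assays that gave an IC50 when retested across doses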;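 note: the DPM-DC format reads NADH fluorescence rather than 340 nm absorbance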
A340 absorber: absorbance at 340 nm | compound absorbance at 340 nm, fold over control | fold change at 10 µM | 65,000 tested, under 10 active | AID 708;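 active = at 10 µM dose, initial 340 nm absorbance at least 2 fold that of control wells; inactive = change under 2 fold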;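 note: initial absorbance extrapolated from kinetic A340 decline of NADH oxidation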
M1 antag confirm: confirmation of rat M1 muscarinic receptor antagonists. CHO-M1 cells, Fluo-4 calcium, ACh EC80 antagonism; stronger effect = lower value. shares compounds with M1 antagonist. 1,700 tested, 43% active. calcium response (max-min fluorescence) at 10 µM. AID 677;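 active = calcium response below the same-plate mean of wells given acetylcholine alone at its 80%-effect dose, minus 3 SD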;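 note: raw fluorescence intensity difference in arbitrary instrument units and not normalized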
mGluR4 antag: selectivity test for M1 antagonists: human mGluR4 receptor | shares compounds with M1 antagonist | CHO-mGluR4 calcium flux, Fluo-4 fluorescence, glutamate EC80; stronger effect = lower value | fluorescence response (max-min) at 10 µM | 1,700 tested, 0.9% active;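 active = fluorescence response below the plate's average for near-maximal glutamate wells, less 3 SD of those wells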;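 note: raw unnormalized fluorescence span taken in the window right after glutamate addition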
Active calls of the source: *; ? = inconclusive; . = no result given.

SMILES	M1 antagonist	Htt clearance	Fluor 339 460	M1 ag	NADH enzymes	A340 absorber	M1 antag confirm	mGluR4 antag
COC(=O)c1cc(CSc2nnc(NC3CCCCC3)s2)oc1C	-1.23	.	1.07	0.898	7.0%	1.02	.	.
COC(=O)C1=C(C)N=C2SCCC(=O)N2C1/C=C/c1ccccc1 (configuration not stated)	-4.46*	-9.1	1.13	0.59	4.0%	0.98	253*	222
COc1ccc(/C(O)=C2/C(=O)C(=O)N(CCN(C)C)C2c2ccc(C)cc2)cc1Cl (configuration not stated)	0.583	28.4	1.06	-0.435	5.0%	1.12	.	.
O=C(NC1CCCCC1)NC1CC2CCC(C1)N2Cc1nnnn1Cc1ccc2c(c1)OCO2 (configuration not stated)	.	27.3	.	.	.	.	.	.
CCCc1nn(CCc2ccccn2)c(N)c1CC	-0.201	.	1.02	0.213	2.0%	0.96	.	.
CN(CC(=O)N1CCCc2c1c(=O)oc1ccc(O)cc21)Cc1ccccc1	-6.46*	-12.6	1.06	0.74	2.0%	1.03	467*	212
COc1ccc(Cn2c(-c3ccc(OC)cc3)nc3ccccc32)cc1	.	-31.9	.	.	.	.	.	.
COc1ccc(C2NC(=O)NC(O)(C(F)(F)F)C2C(=O)c2ccc(C)cc2)cc1 (configuration not stated)	-6.3*	27.8	1.08	-0.106	7.0%	1.04	92.6*	241
COc1ccc(C(C(=O)OCCN(C)C)c2ccccc2)cc1 (configuration not stated)	-5.85*	32.5	1.08	0.491	6.0%	1	232*	259
OC(CCN1CCCC1)(c1ccccc1)C1CCCCC1 (configuration not stated)	-16.2*	.	1.04	-0.405	2.0%	0.99	17.5*	268
CCC1C2CN(C(C)=O)CC=C2C(C#N)=C(N)C1(C#N)C#N (configuration not stated)	-0.24	?	1.31	-0.489	9.0%	0.99	.	.
COc1ccc(Cn2c(SCC(=O)NCc3ccco3)nc3ccsc3c2=O)cc1	0.00468	.	1.13	0.322	3.0%	1	.	.
CSc1nc2sc3c(c2c(=O)n1C1CCCCC1)CCN(C)C3	-4.76*	-4.8	1.11	-0.0382	3.0%	1.03	185*	218
O=C(CSc1ccc2nnc(-c3ccncc3)n2n1)N1CCc2ccccc21	-0.275	.	1.08	-0.133	2.0%	1.03	.	.
O=C(Nc1ccc2nc(-c3cccs3)[nH]c2c1)c1ccco1	0.0577	.	1.56	-0.321	4.0%	1.06	.	.
CS(=O)CSc1nc2c(cc1C#N)CCCC2 (configuration not stated)	-9.31*	-9.6	1.11	-0.198	5.0%	0.97	260*	203
Cc1oc2cc3c(C(=O)N4CCN(c5ccccc5)CC4)c(C)oc3cc2c1C(=O)N1CCN(c2ccccc2)CC1	.	1.1	.	.	.	.	.	.
Cc1cc(-c2ccccc2C(=O)O)on1	-0.416	35.3	1.05	1.39	6.0%	0.99	.	.
COc1ccc(S(=O)(=O)N2CCCC2C(=O)Nc2nnc(-c3cccnc3)s2)cc1 (configuration not stated)	-1.95*	19.9	1.52	-0.564	6.0%	1.11	583	270
Cc1ccc(S(=O)(=O)Cn2nnnc2C(c2ccc(F)cc2)N2CCC(C(N)=O)CC2)cc1 (configuration not stated)	0.209	?	1.01	-0.191	8.0%	0.98	.	.
Cn1c(C(=O)N2CCCC(C(=O)NCCc3ccccc3)C2)cc2sccc21 (configuration not stated)	-6.11*	.	1.07	-1.12	6.0%	0.97	328*	248
COC(=O)c1cc(NC(=O)C2COc3ccccc3O2)cc(C(=O)OC)c1 (configuration not stated)	-13.1*	-27.3	1.08	0.268	4.0%	0.99	668	216
COc1ccc(CCn2c(=N)c(C(=O)NCc3ccco3)cc3c(=O)n4ccccc4nc32)cc1	-2.71*	.	1.16	0.705	4.0%	1	540	229
CC1CCC(N2CCN(c3ncccn3)CC2)C1 (configuration not stated)	.	9.2	.	.	.	.	.	.
CCN(CC)CCN1C(=O)C(=O)/C(=C(/O)c2c(C)[nH]c(C(=O)OC)c2C)C1c1ccco1 (configuration not stated)	0.2	-2.4	1.01	-1.37	2.0%	1.02	.	.
SMILES	M1 antagonist	Htt clearance	Fluor 339 460	M1 ag	NADH enzymes	A340 absorber	M1 antag confirm	mGluR4 antag
O=C(O)c1ccccc1C(=O)OCc1ccccc1	0.524	.	1.05	1.45	2.0%	1.04	.	.
COc1ccccc1S(=O)(=O)Cc1ccc(C(=O)NCCN2CCCCCC2)o1	-0.839	.	1.03	-0.158	4.0%	0.99	.	.
COC(=O)c1ccccc1NC(=O)Cn1cnc2c(cnn2-c2ccc(C)c(C)c2)c1=O	.	17.1	.	.	.	.	.	.
COC(=O)CC1Oc2ccccc2N(Cc2ccccc2)C1=O (configuration not stated)	-2.41*	.	1.1	-0.0543	1.0%	1.05	669	243
CCOC(=O)NC(Nc1sc2c(c1C(=O)OC)CCN(C)C2)(C(F)(F)F)C(F)(F)F	-1.44*	-52.5	1.19	0.763	4.0%	1.08	443	217
O=C(CSc1n[nH]c(-c2ccccc2)n1)c1ccc(O)c(O)c1	1.19	.	1.04	-0.0678	9.0%	1.08	.	.
O=C(CCSCCc1ccccn1)Nc1ccc(Br)cn1	.	-18.0	.	.	.	.	.	.
COC(=O)c1cn(CC(=O)NC2CCCCC2)c2ccccc12	-2.01*	-2.6	1.14	0.331	7.0%	1	572	219
CCN(CC)C(=O)CSc1nnc(-c2cc3ccccc3cc2O)n1CC	-3.45*	-14.1	1.21	-0.247	7.0%	1.01	499	217
COC(=O)C1C(=O)c2c([nH]c(C(=O)OCCOC(C)C)c2C)CC1C (configuration not stated)	-2.91*	.	1.02	0.103	11.0%	1	707	222
CNS(=O)(=O)c1cccc(C(=O)OCC(=O)N2CCc3ccccc3C2)c1	.	-32.7	.	.	.	.	.	.
CCN(CCNC(=O)C1CCN(c2nnc(-n3cccc3)s2)CC1)c1ccccc1	-0.826*	.	0.94	-0.426	21.0%	1.03	630	192
Cc1cc(C(=O)CSc2nnnn2C)c(C)n1-c1ccc2c(c1)OCCO2	-2.76*	-5.5	1.09	-0.894	6.0%	1.01	435*	297
O=C(c1ccccc1F)N1CCN(c2cccc(C(F)(F)F)c2)CC1	-2.92*	.	1.1	0.0281	6.0%	1.01	566	258
Cc1ccsc1C1NC(=O)c2ccccc2N1 (configuration not stated)	-0.0592	-19.5	1.94	-0.269	1.0%	1.07	.	.
